Screening results (PubChem BioAssay)
Hits are enriched below; roughly 4.1% of the tested compounds scored in any of these assays.
DAX1 inh-1: DAX1 (NR0B1) inhibitors on StAR promoter, primary screen, cell-based, luminescence, SF-1 (NR5A1), full-length DAX-1; 370,000 compounds, 1.1% hits; HEK293T StAR-luciferase reporter, SF-1/DAX-1 repression relief; inhibition, % at 6.8 µM;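 active means inhibition above the mean over all tested compounds plus 3 SD, cut at about 3.6% in these data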;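 further: 0% = DAX-1 cells with DMSO and 100% = cells lacking DAX-1 with DMSO; higher inhibition means more luminescence from relief of DAX-1 repression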
hgDAF-12 ag: H. glycines DAF-12 receptor agonists, primary screen, cell-based, luminescence, HEK293, GAL4 fusion, UAS-luciferase. Nuclear hormone receptor DAF-12 (Heterodera glycines), GAL4 fusion. HEK293 GAL4-hgDAF12 UAS-luciferase reporter, agonist luminescence; normalized to butyrate control. activation, % at 6.8 µM. 370,000 compounds, 1.8% hits;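 active means activation above a cutoff set at the mean of all screened compounds plus 3 SD, cut at about 10% in these data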;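 further: 0% = DMSO wells and 100% = sodium butyrate wells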
hcDAF12 agonist: H. contortus DAF-12 nuclear receptor activators, primary screen, cell-based, luminescence, HEK293, lit1-tk-luc reporter; HEK293 hcDAF-12 lit1-tk-luc reporter; 0% DMSO, 100% Δ7-dafachronic acid; activation, % at 6.8 µM; 370,000 compounds, 1.4% hits;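 active means activation above the mean of all tested compounds plus 3 SD, cut at about 5.5% in these data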;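 further: 100% = response to 3 µM Δ7-dafachronic acid high control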
DAX1 inh-2: DAX1 (NR0B1) inhibitors, primary screen, cell-based, HEK293, Gal4-DAX1, luciferase luminescence; 340,000 compounds, 0.99% hits; HEK293 Gal4-DAX1 luciferase reporter; inhibition, % at 6.75 µM; Nuclear receptor subfamily 0 group B member 1 (Homo sapiens), P51843;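 active means inhibition above the mean over all tested compounds plus 3 SD, cut at about 4.2% in these data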;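 further: 0% = DAX1-transfected cells with DMSO and 100% = empty-vector control cells with DMSO; inhibition shows as a rise in luminescence from relieved DAX1 repression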
ssDAF12 agonist: S. stercoralis DAF-12 nuclear receptor activators, primary screen, cell-based, luminescence, HEK293, GRIP1 co-expression, lit1-tk-luc; 370,000 compounds, 1% hits; HEK293 ssDAF-12/GRIP1 lit1-tk-luc reporter; % of 3 µM dafachronic acid response; activation, % at 6.8 µM;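 active means activation above the mean over all tested compounds plus 3 SD, cut at about 0.9% in these data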;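 further: 0% = DMSO-only wells and 100% = 3 µM delta7-dafachronic acid wells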
DAX1 conf: DAX1 (NR0B1) inhibitors relieving SF-1 repression, confirmation, cell-based, luminescence, HEK293T, full-length DAX-1, SF-1 activated StAR promoter; shares compounds with DAX1 inh-1; HEK293T StAR-promoter luciferase reporter, SF-1/DAX-1 repression; inhibition, % at 6.8 µM; 2,400 compounds, 87% hits; AID 652134, 2013;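 active means inhibition above the average of every tested compound plus 3 SD, cut at about 3.8% in these data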;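 further: 0% = DAX-1 cells with DMSO and 100% = no DAX-1 control cells with DMSO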
Target sequence (P51843 whole entry, looked up): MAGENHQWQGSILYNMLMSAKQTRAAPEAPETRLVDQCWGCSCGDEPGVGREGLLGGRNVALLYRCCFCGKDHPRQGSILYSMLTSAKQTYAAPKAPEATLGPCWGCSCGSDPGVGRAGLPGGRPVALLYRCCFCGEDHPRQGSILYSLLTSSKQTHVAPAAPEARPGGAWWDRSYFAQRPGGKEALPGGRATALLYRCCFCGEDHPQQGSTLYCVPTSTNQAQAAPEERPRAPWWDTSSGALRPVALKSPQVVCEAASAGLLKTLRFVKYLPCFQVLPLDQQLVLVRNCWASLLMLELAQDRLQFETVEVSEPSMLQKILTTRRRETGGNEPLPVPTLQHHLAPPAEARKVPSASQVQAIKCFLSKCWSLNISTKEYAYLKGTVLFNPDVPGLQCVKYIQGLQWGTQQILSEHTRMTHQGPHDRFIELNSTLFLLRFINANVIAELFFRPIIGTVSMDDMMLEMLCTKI
SF1 mutant ctr: StAR reporter signal changes without DAX1, counter-screen for DAX1 inhibitor project, cell-based, luminescence, AF-2 mutant SF-1, transactivation. shares compounds with DAX1 inh-1. HEK293 StAR-luciferase, SF-1 AF2 mutant. inhibition, % at 6.8 µM. 2,400 compounds, 78% hits. AID 652136, 2013;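 active means inhibition above the mean of all tested compounds plus 3 SD, cut at about 3% in these data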;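 further: 0% = DAX-1 transfected cells with DMSO and 100% = cells without DAX-1 with DMSO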
LXR ag: LXR agonists, Gal4 luciferase reporter, confirmation, counter-screen for hcDAF-12 agonist project, cell-based, luminescence, HEK293, H. contortus campaign | shares compounds with hcDAF12 agonist | HEK293 Gal4-LXR tk-luc reporter, 24 h; normalized: DMSO 0%, positive control 100% | activation, % at 6.8 µM | 3,400 tested, under 10 active;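 active means mean percent activation of the reporter above a cutoff set as the average over tested compounds plus their standard deviation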
hcDAF12 conf: H. contortus DAF-12 receptor agonists, confirmation, cell-based, luminescence, HEK293, lit1-tk-luc, triplicate; shares compounds with hcDAF12 agonist; HEK293 hcDAF-12 lit1-tk-luc reporter; % of Δ7-dafachronic acid response; activation, % at 6.8 µM; 3,400 compounds, 61% hits;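 active means mean activation across triplicate tests above the threshold derived from the earlier primary screen, cut at about 5.5% in these data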;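 further: 0% = DMSO only wells and 100% = 3 µM Δ7-dafachronic acid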
hgDAF12 conf: H. glycines DAF-12 receptor agonists, confirmation, cell-based, luminescence, HEK293, GAL4-LBD fusion; shares compounds with hgDAF-12 ag; HEK293 GAL4-hgDAF12 luciferase reporter, agonist mode; percent of butyrate response; activation, % at 6.8 µM; 3,300 compounds, 80% hits;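 active means mean activation over triplicate wells above the hit cutoff derived from the earlier primary screen, cut at about 11% in these data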;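 further: 0% = DMSO low control and 100% = 2 mM sodium butyrate high control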
LXRb DAF12 ctr: LXR agonists, Gal4 luciferase reporter, confirmation, counter-screen for hgDAF-12 agonist project, cell-based, luminescence, HEK293, H. glycines campaign; activation, % at 6.8 µM; 24 h; shares compounds with hgDAF-12 ag; 3,300 tested, under 10 active;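 active means mean activation of the triplicate above a set limit carried over from the primary screen, none filed active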
* = called active by the depositor; . = no result shown.

SMILES	DAX1 inh-1	hgDAF-12 ag	hcDAF12 agonist	DAX1 inh-2	ssDAF12 agonist	DAX1 conf	SF1 mutant ctr	hgDAF12 conf	LXRb DAF12 ctr	others
Cc1ccc2cc(N)ccc2n1	1	-3	1	0	-1	.	.	.	.
O=c1c2c(nc3cc(-c4ccccc4Cl)[nH]n13)CCS2	5.6*	16*	5	2	1.5*	3.9*	3.4*	12*	1
CC1(C(=O)Nc2ccc(F)c(Cl)c2)Cc2c(-c3ccccc3)ccnc2O1 (stereo unspecified)	0	4	0	.	-2	.	.	.	.
C/C(=N/NC(=O)c1ccoc1C)c1cccc(NC(=O)C(F)(F)F)c1	6.0*	15*	3	2	1	6.3*	2	6	0
CCOc1ccc(NC(=O)c2csc3c2CCCC3)cc1	7.1*	18*	5.6*	1	0	12*	7.7*	16*	1
N/C(=N\OC(=O)/C=C/c1ccccc1Cl)c1ccncc1	9.2*	21*	6.8*	2	0	11*	6.3*	16*	1	LXR ag=1;hcDAF12 conf=4
COC(=O)C1=C(C)N(Cc2ccccc2C(F)(F)F)C(=NCc2ccc(C(F)(F)F)cc2)NC1c1cccc(F)c1 (stereo unspecified)	0	-1	1	.	-1	.	.	.	.
CC(=O)N(C)c1ccc(N=Nc2c(C)[nH]n(C(N)=S)c2=O)cc1	4.8*	16*	6.5*	4	0	12*	5.3*	17*	1
CCNC(=O)CCc1nc(-c2ccc(C(C)C)cc2)no1	.	-3	-3	.	-2	.	.	.	.
C(=C\c1nc(-c2ccccc2)no1)/c1ccccc1	5.9*	17*	5.8*	3	0	17*	6.7*	23*	1
C=CCn1c(=O)c(C(=O)Nc2ccccc2S(N)(=O)=O)c(O)c2ccccc21	5.8*	15*	12*	1	1.1*	10*	4.0*	11*	0	LXR ag=1;hcDAF12 conf=5
O=C1N=c2ccccc2=C1c1sc(=S)n(NC(=O)c2cccc(O)c2)c1O	1	-2	3	2	0	.	.	.	.
C[C@]12Cc3ccccc3C1CC1=N[C@@H](C3CCCCC3)O[C@@]13C[C@@H]2C(=O)N3C1CCN(Cc2ccccc2)CC1 (stereo partly specified)	0	1	0	.	0	.	.	.	.
O=C(O)c1ccc(/C=N/Nc2ccc(F)cc2F)cc1	12*	21*	9.8*	-1	2.5*	20*	5.5*	21*	1
CC(C)C[C@@H](CSc1ccc(Br)cc1)N1CCN(CC(C)C)CCC1=O	0	5	-1	-2	-1	.	.	.	.
O=S1(=O)c2c(cccc2N2CCSCC2)Oc2ccccc2CN1Cc1cn(Cc2ccc(Cl)cc2)nn1	-3	-4	-2	.	-1	.	.	.	.
O=C1C(c2cc(=O)c3ccccc3[nH]2)=C(O)c2ccccc21	4.6*	21*	10*	3	1.6*	16*	8.0*	18*	1	LXR ag=1;hcDAF12 conf=8.1*
COc1ccccc1N=c1sc2ccccc2n1C	0	-1	-1	0	-2	.	.	.	.
C/C(=N/NC(=O)c1ccoc1C)c1cccc(NC(=O)C2CC2)c1	6.1*	16*	7.3*	1	1.0*	1	0	0	0	LXR ag=0;hcDAF12 conf=0
Cc1c(NC(=S)NC(=O)c2sc3ccccc3c2Cl)cccc1C(=O)O	5.9*	18*	3	-1	0	9.6*	6.8*	16*	1
O=C(CSc1ccccn1)Nc1nc2ccccc2s1	0	10	5	2	-2	.	.	.	.
O=C(c1ccc(F)cc1)N1CCN2C(=O)c3ccccc3C12c1ccccc1 (stereo unspecified)	0	-3	-1	1	-1	.	.	.	.
O=C(Nc1ccccn1)c1ccc2c(=O)n3c(nc2c1)CCCCC3	6.2*	20*	5	-1	0	7.7*	3.8*	15*	1
Cc1ccc(/C=N/N=C/c2ccc(C)s2)s1	5.1*	18*	9.1*	3	0	19*	7.7*	21*	1	LXR ag=2;hcDAF12 conf=8.2*
CN(CCc1ccccc1)C(=O)CC1C(=O)NCCN1Cc1ccccn1 (stereo unspecified)	0	2	2	2	-1	.	.	.	.
N=C1N(c2ccccc2)C(=S)C(=Nc2ccccc2)N1c1ccccc1	8.6*	17*	9.8*	3	0	-5	-3	7	0	LXR ag=0;hcDAF12 conf=1
O=C1c2ccccc2C(=O)C1c1ccnc2ccccc12	5.3*	21*	24*	2	5.1*	-2	-4	8	1	LXR ag=1;hcDAF12 conf=18*
Cc1cccc(NC(=O)c2ccc(OC3CSC3)cc2)c1	4.8*	16*	3	1	0	7.8*	4.0*	16*	1
CCN(CC)C(=O)CC[C@@H]1CC[C@]2(CCCN(Cc3ccccn3)C2)O1	1	-1	-2	.	-1	.	.	.	.
